Source: PubChem BioAssay (National Center for Advancing Translational Sciences (NCATS))
TrxR1 substrate – is turned over as a substrate by rat TrxR1; Potency, µM (titrated, usually from 114 µM); AID 588456; 0.01% of 390,000 active; purified TrxR1 substrate turnover, NADPH consumption readout; O89049; also: nearly all actives have a fitted effect of over 50% in size
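Rat TrxR1, dispensed at 90 nM, was prereduced with 400 uM NADPH (final) for 5 min at ~22 deg C, then incubated with compound 15 min before 400 uM selenite. A first-read NADPH fluorescence drop versus no-compound background flagged substrates.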
TrxR1 inh – inhibitors of rat thioredoxin reductase 1; O89049; recombinant rTrxR1, NADPH fluorescence consumption, selenite substrate; Potency, µM (doses to about 114 µM), hits mostly inhibitors; 1% of 390,000 active; AID 588453; also: nearly all actives have a fitted effect of over 65% in size
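Rat TrxR1 (90 nM in the dispensed reagent) was pre-reduced with 400 uM NADPH for 5 min at room temperature, then incubated with compound for 15 min. After 400 uM selenite was added, NADPH fluorescence (Ex 340/Em 450 nm) was followed for 8 min.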
RORg inh – blocks mouse ROR gamma transcriptional activity; P51450; Potency, µM (doses to about 53.6 µM), actives largely listed as inhibitors; Drosophila S2 Gal4-RORgamma UAS-luciferase reporter, 20 h; 5.4% of 310,000 active; also: nearly all actives have a fitted effect of over 60% in size
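Stable Schneider cell line, Gal4 DNA-binding domain fused to ROR gamma, UAS-luciferase. Cmpd 1 hr RT → CuSO4 700 uM final → 20 hr RT → luciferase reagent 10 min → luminescence.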
Coupling enz – counter-screen for Giardia aldolase inhibitors: coupling enzyme system; activity change, negative = inhibition, % at 58.2 µM, hits read low; coupling enzyme system counterscreen, AmpLite Red fluorescence; AID 2472; 0.67% of 290,000 active; in the data active = activity change below about -30%
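Final compound at 57.5 uM, incubated 10 min at RT with coupling enzyme reagent (glyceraldehyde-3-phosphate), then 20 min with substrate and AmpLite Red detection. Fluorescence read at 525/598 nm; tests interference with the coupling assay, not aldolase inhibition.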
GALK inh – galactokinase (human) inhibition; P51570; Purified GALK, Kinase-Glo residual ATP luminescence; Potency, µM (top dose mostly 57.5 µM), most hits filed as inhibitors; 0.007% of 270,000 active; AID 1868
Target sequence (P51570 whole entry, looked up): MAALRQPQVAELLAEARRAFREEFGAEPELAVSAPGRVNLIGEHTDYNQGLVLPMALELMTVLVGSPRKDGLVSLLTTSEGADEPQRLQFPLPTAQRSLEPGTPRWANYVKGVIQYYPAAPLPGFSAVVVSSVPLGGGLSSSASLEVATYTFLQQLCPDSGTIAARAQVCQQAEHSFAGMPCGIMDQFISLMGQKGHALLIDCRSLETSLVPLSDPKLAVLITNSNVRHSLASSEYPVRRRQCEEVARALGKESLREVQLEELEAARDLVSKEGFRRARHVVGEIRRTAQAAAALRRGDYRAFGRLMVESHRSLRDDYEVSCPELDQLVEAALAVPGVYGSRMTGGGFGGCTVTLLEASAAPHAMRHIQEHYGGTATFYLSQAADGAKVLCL
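ATP-depletion format; final 35 uM ATP, 100 uM D-galactose, 5 nM enzyme; pH 8.0 HEPES/Mg2+ buffer; 60 min RT; luminescence read 10 min after detection reagent.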
VP16 counter – counter-screen for ROR gamma inhibitors: Gal4-VP16 reporter. 3.5% of 310,000 active. Drosophila S2 Gal4-VP16 UAS-luciferase, luminescence, 20 h. Potency, µM (doses to about 53.6 µM), actives largely listed as inhibitors. AID 2546;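 also: Gal4-VP16 expression switched on by copper sulfate through the metallothionein promoter; nearly all actives have a fitted effect of over 50% in size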
Of the large screens only hits and unclear results are named; the others gave an inactive call. Rows were chosen to be rich in hits. Some 5.9% of all compounds tested hit in one or more screens of this group. Unless noted, calls follow the shape of the dose curve; as a rule, active = well fitted curve in the direction sought with a large enough effect; inconclusive = small, poorly fitted or top-dose-only effect, or another doubt; inactive = no such curve, though single readings can be large; an effect the other way counts as inactive or inconclusive.

CN(C)c1ccc(NC(=S)NC23CC4CC(CC(C4)C2)C3)cc1	RORg inh 2µM, VP16 counter 5.01µM
COc1ccc(NC(=S)Nc2ccc(OC)cc2OC)c(OC)c1	RORg inh inconclusive, VP16 counter inconclusive
C/C(=N\NC(=O)c1nn(C)cc1Br)c1cccc(NC(=O)c2ccncc2)c1	none
COC1=CC(=O)C(OC)=C(OC)C1=O	TrxR1 inh 50µM (no result: RORg inh, Coupling enz, GALK inh, VP16 counter)
Oc1ccc(/C=N/NC(=S)N2CCOCC2)cc1	RORg inh 1.1µM, VP16 counter inconclusive
CSc1nc(-c2ccccc2)[nH]c(=S)c1C(C)=O	TrxR1 inh inconclusive, RORg inh 6.3µM, VP16 counter inconclusive
COc1ccc(C(=O)NC(=S)NNC(=O)c2ccccc2C)cc1	none (no result: RORg inh, Coupling enz, GALK inh, VP16 counter)
CCOc1ccccc1N(C)C(=O)C1CCCN(c2ncnc3onc(-c4ccc(F)cc4)c23)C1 (stereo not drawn)	none (no result: RORg inh, Coupling enz, GALK inh, VP16 counter)
COc1ccc(-c2n(Cc3ccccc3)c3ccccc3[n+]2Cc2ccccc2)cc1	RORg inh 5.62µM, VP16 counter 5.01µM
C=CCOC(=O)C1=C[C@@H](C2CCCCC2)C[C@@H](OCc2ccc(CO)cc2)O1	none
COC(=O)N/N=C/c1cn(CCOc2ccccc2)c2ccccc12	RORg inh inconclusive
COc1cc(/C=C2\C(=O)ON=C2c2ccccc2)cc(Cl)c1O	TrxR1 inh 16µM, RORg inh inconclusive, VP16 counter 13µM
COc1ccccc1N1CCN(C(=S)Nc2ccc3nc(N4CCOCC4)cc(C)c3c2)CC1	RORg inh 4.47µM, VP16 counter inconclusive
CCOC(=O)c1c(C)c(C(=O)NCc2cccnc2)c(C)n1CC	none
O=C1CCCCc2sc(Br)c([N+](=O)[O-])c2N1	TrxR1 inh 10µM, RORg inh 11µM, VP16 counter inconclusive
CC(C)N(Cc1nc(-c2ccc3c(c2)OCO3)no1)Cc1nccn1C	RORg inh 14µM
CC(=O)Oc1ccc2nonc2c1OC(C)=O	TrxR1 substrate 20µM, TrxR1 inh inconclusive (no result: RORg inh, Coupling enz, GALK inh, VP16 counter)
COc1ccc(CC(=O)OCc2cc(=O)n3cc(Br)ccc3n2)cc1OC	none
FC(F)Oc1ccc(NC(=S)NC23CC4CC(CC(C4)C2)C3)cc1	RORg inh 0.794µM, VP16 counter 7.08µM
Fc1ccc2c(c1)C(c1ccncc1)=NNC(c1ccc(Cl)cc1)=N2	RORg inh inconclusive, VP16 counter inconclusive
[2H]c1c([2H])c([2H])c(-c2nc(N3CCCCCC3)sc2C(=O)c2ccccc2)c([2H])c1[2H]	none
COc1ccc(-c2c(C(=O)O)nc3ccccc3c2C(=O)O)cc1	Coupling enz -34.1
COC(=O)[C@]1(C)N[C@H](CN(C)C(=O)c2ccccc2)[C@@H]2C(=O)N(C)C(=O)[C@@H]21	none (no result: RORg inh, Coupling enz, GALK inh, VP16 counter)
CCN1CCN(C(=S)c2ccc(Cl)cc2)CC1	Coupling enz -54
CC[C@]12c3[nH]c4cc(-c5ccco5)ccc4c3CCN1C(=O)[C@@H](CC(=O)NCc1cccc(C(F)(F)F)c1)C[C@@H]2C(=O)N1CCN(C(=O)c2ccco2)CC1	none (no result: RORg inh, Coupling enz, GALK inh, VP16 counter)
Cc1cc(-c2ccccc2)c2c(=O)n(-c3ccccc3)[nH]c2n1	none (no result: GALK inh)
CSc1cccc(NC(=S)N(CCCN2CCCC2)Cc2cccs2)c1	RORg inh inconclusive
CC(C)(C)c1nc(Sc2ccc([N+](=O)[O-])cn2)n[nH]1	none
CC(=O)Nc1ccc(/C(C)=N/Nc2nc(Nc3cccc4ccccc34)nc(N3CCOCC3)n2)cc1	RORg inh 5.62µM, VP16 counter 11.2µM (no result: GALK inh)
COc1ccc(-c2cc(C(=O)N3CCCC3)no2)cc1	RORg inh 4µM, VP16 counter 10µM
COc1ccc(NC(=S)NC(NC(=O)C(C)C)C(Cl)(Cl)Cl)c([N+](=O)[O-])c1 (stereo not drawn)	RORg inh 18µM, VP16 counter inconclusive
CC(O)CNc1nc2ccccc2n1-c1ncnc2sc3c(c12)CCC3 (stereo not drawn)	RORg inh inconclusive, VP16 counter 14.1µM
COc1ccc(C(=O)N/N=C\c2ccoc2)cc1	none
CC(C)CCN1NC2(CCCC(C)C2)NC1=S (stereo not drawn)	RORg inh 7.1µM
CCOC(=O)Cc1csc(N/N=C/c2ccc(C(F)(F)F)cc2)n1	RORg inh 0.708µM, VP16 counter inconclusive (no result: GALK inh)
CCn1c(-c2ccccc2)c(C(=O)CCl)c2ccccc21	TrxR1 inh inconclusive, RORg inh 11µM, VP16 counter inconclusive
Cc1ccc(C(c2c(O)nc3n(c2=O)CCS3)c2c(O)nc3n(c2=O)CCS3)cc1	TrxR1 inh 2.8µM
O=C(CN(c1ccccc1)S(=O)(=O)c1ccccc1)NCCSc1ccccn1	none
Nc1nnc(-c2ccc([N+](=O)[O-])o2)s1	TrxR1 inh inconclusive (no result: RORg inh, Coupling enz, GALK inh, VP16 counter)
CCOC(=O)c1sc(Nc2nc3c(OC)cccc3s2)cc1C	RORg inh inconclusive, VP16 counter inconclusive
C=CCNC(=S)NNC(=O)COc1cccc(Cl)c1	RORg inh 1.3µM, VP16 counter 8.9µM
OCC#Cc1ncc(C(F)(F)F)cc1Cl	RORg inh inconclusive, VP16 counter 13µM
Cc1ccc(C(=O)NC(=S)/C=C2\N(C)c3ccccc3C2(C)C)cc1	RORg inh 7.1µM, VP16 counter 5.6µM
CC(C)(C)NC(=O)C12CC3CC(CC(Cl)(C3)C1)C2	none
CCOc1ccc2[nH]c3c(NCCN(C)C)ncnc3c2c1	none (no result: TrxR1 substrate, TrxR1 inh, GALK inh)
Clc1ccc(-c2ccc(-c3nn4c(-c5ccco5)nnc4s3)o2)cc1	TrxR1 inh inconclusive (no result: RORg inh, Coupling enz, GALK inh, VP16 counter)
O=C(N/N=C/c1ccccc1F)c1cccc(NC(=O)c2ccccc2Cl)c1	none
COc1ccccc1CNC(=O)c1ccc(C)s1	none
CCCNC(=O)C1CCN(c2cc(-c3ccccc3)nc3ncnn23)CC1	none
CCCCNC(=S)N/N=C/c1ccc(C#N)cc1	VP16 counter inconclusive
O=C(N/N=C/c1c[nH]c2ccccc12)c1ccc(O)c(O)c1	VP16 counter inconclusive (no result: GALK inh)
CC(C)C1NC2(C(=O)c3ccccc3C2=O)C2C(=O)N(c3ccc(F)cc3)C(=O)C12 (stereo not drawn)	TrxR1 inh 44.7µM
CCOC(=O)NC(N(O)c1cccc(Cl)c1)C(Cl)(Cl)Cl (stereo not drawn)	RORg inh 5.01µM
CC(C)CC1CCCC12NC(=O)NC2=O (stereo not drawn)	none (no result: RORg inh, Coupling enz, GALK inh, VP16 counter)
O=C(CCCN1C(=O)CCC1=O)Nc1ccccc1F	none
CC1CCN(C(=O)CCN2C(=O)/C(=C/c3cccs3)SC2=S)CC1	RORg inh inconclusive, VP16 counter inconclusive
CCOC(=O)N1CCN(C(=O)CSCC(=O)Nc2nc(-c3ccc(OC)cc3)cs2)CC1	none
